Consider 40 compounds from the supplement of paper PMC9262897, “Low-cost anti-mycobacterial drug discovery using engineered E. coli” (Nature Communications, 2022).

Counter-ions that a name gives are not always drawn. ± gives the standard deviation of the averaged measurements.

This experiment relates to E. coli TESEC Alr+ wild-type control. Briefly: growth (OD600 after 10 h); higher = more growth (less inhibition). The note with it: compound 0.1 mM; raw OD600 reference: median of DMSO wells 0.49, cell-free background 0.052. As to the method: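 TESEC Mtb Alr E. coli (ΔaraC ΔtolC ΔentC Δalr ΔdadX, arabinose-inducible Mtb Alr) or the Alr+ wild-type control strain, grown in defined M9-fructose medium without D-alanine in 96-well plates with Prestwick library compounds at 0.1 mM and 1% DMSO. Low Alr induction is 0.1 µM arabinose and high induction is 10 mM arabinose.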
For the compound `CC1(C)O[C@@H]2C[C@H]3[C@@H]4CCC5=CC(=O)CC[C@]5(C)[C@@]4(F)[C@@H](O)C[C@]3(C)[C@]2(C(=O)CCl)O1` [Halcinonide], the growth is 0.442 ± 0.032. In turn, `O=C(O)/C=C/c1ccc(Cn2ccnc2)cc1` [Ozagrel hydrochloride] showed a growth of 0.482 ± 0.076.

The compound `CN(C)c1nc(N(C)C)nc(N(C)C)n1` [Altretamine] showed a growth of 0.618 ± 0.023. In the case of `O=C(NCC(O)CO)c1c(I)c(C(=O)NCC(O)CO)c(I)c(N(CCO)C(=O)CO)c1I` (stereo not given) [Ioversol] it was 0.452 ± 0.008; in that of `Cc1noc(NS(=O)(=O)c2ccc(N)cc2)c1C` [Sulfisoxazole], 0.588 ± 0.015.

The compound `CO[C@@]1(NC(=O)C(C(=O)O)c2ccc(O)cc2)C(=O)N2C(C(=O)O)=C(CSc3nnnn3C)CO[C@@H]21` (stereo not given in full) [Moxalactam disodium salt] displayed a growth of 0.04587 ± 5.8e-05. The result for `C[C@@](Cc1ccc(O)c(O)c1)(NN)C(=O)O` [Carbidopa] reads 0.499 ± 0.048; that for `S=c1[nH]cnc2nc[nH]c12` [Mercaptopurine], 0.234 ± 0.018. The compound `O=C(NCC1CCCCN1)c1cc(OCC(F)(F)F)ccc1OCC(F)(F)F` (stereo not given) [Flecainide acetate] had a growth of 0.495 ± 0.081. In the case of `CC(C)[C@H]1CC[C@H](C(=O)N[C@H](Cc2ccccc2)C(=O)O)CC1` [Nateglinide] it was 0.6242 ± 0.0051. The result for `CCC(C)n1ncn(-c2ccc(N3CCN(c4ccc(OCC5COC(Cn6cncn6)(c6ccc(Cl)cc6Cl)O5)cc4)CC3)cc2)c1=O` (stereo not given) [Itraconazole] reads 0.44 ± 0.018; that for `O=C(CCCCCCC(=O)Nc1ccccc1)NO` [Vorinostat], 0.495 ± 0.099. The result for `CC1CS(=O)(=O)CCN1/N=C/c1ccc([N+](=O)[O-])o1` (stereo not given) [Nifurtimox] reads 0.354 ± 0.021. In the case of `CC[N+](C)(CC)CCOC(=O)C1c2ccccc2Oc2ccccc21` [Methantheline bromide], the growth was found to be 0.592 ± 0.017.

The compound `CN1CCN(CC(=O)N2c3ccccc3C(=O)Nc3cccnc32)CC1` [Pirenzepine dihydrochloride] yielded a growth of 0.531 ± 0.061.

The compound `Clc1ccc(C(c2ccccc2Cl)C(Cl)Cl)cc1` (stereo not given) [Mitotane] registered a growth of 0.403 ± 0.0086. In turn, `CCOC(=O)c1ccc(N)cc1` [Benzocaine] had a growth of 0.432 ± 0.0086. In the case of `CC(=O)Nc1c(I)c(NC(C)=O)c(I)c(C(=O)O)c1I` [Diatrizoic acid dihydrate] it was 0.537 ± 0.08. In the case of `CC(=O)OCC(=O)NCCCOc1cccc(CN2CCCCC2)c1` [Roxatidine Acetate HCl] it was 0.673 ± 0.062; in that of `CC(=O)OCC(=O)[C@@]1(O)CC[C@H]2[C@@H]3CCC4=CC(=O)CC[C@]4(C)[C@H]3[C@@H](O)C[C@@]21C` [Cortisol acetate], 0.517 ± 0.032.

Take `N#Cc1ccc(C(c2ccc(C#N)cc2)n2cncn2)cc1` [Letrozole]: the growth is 0.502 ± 0.046. The result for `NC(=O)c1cccnc1` [Nicotinamide] reads 0.509 ± 0.11.

`COC(=O)Nc1nc2ccc(SC(C)C)cc2[nH]1` [Methiazole] returned a growth of 0.523 ± 0.037.

Consider `NS(=O)(=O)c1cc2c(cc1C(F)(F)F)NCNS2(=O)=O` [Hydroflumethiazide], for which the growth is 0.455 ± 0.035. The result for `CCCCC(O)c1ccccc1` (stereo not given) [Fenipentol] reads 0.542 ± 0.07. In the case of `NC(=O)N/N=C/c1ccc([N+](=O)[O-])o1` [Nitrofural] it was 0.0529 ± 0.0016.

With `COc1ccc(CCN(C)CCCC(C#N)(c2ccc(OC)c(OC)c2)C(C)C)cc1OC` (stereo not given) [Verapamil hydrochloride], the growth was 0.461 ± 0.022. The result for `O=C(O)CCC(=O)Nc1ccc(S(=O)(=O)Nc2nccs2)cc1` [Succinylsulfathiazole] reads 0.455 ± 0.037. The result for `CCCCN1CCCCC1C(=O)Nc1c(C)cccc1C` (stereo not given) [Bupivacaine hydrochloride] reads 0.489 ± 0.051. In the case of `C[C@H](CCC(=O)O)[C@H]1CC[C@H]2[C@@H]3[C@@H](O)C[C@@H]4C[C@H](O)CC[C@]4(C)[C@H]3CC[C@]12C` [Urosiol] it was 0.406 ± 0.011; in that of `Cc1ncc([N+](=O)[O-])n1CC(C)O` (stereo not given) [Secnidazole], 0.4475 ± 0.003. As for `Oc1c(Cl)cc(Cl)c2cccnc12` [Chloroxine], the growth was 0.0623 ± 0.0012. On to `CC(C)CC(=O)N[C@H](C(=O)N[C@H](C(=O)N[C@@H](CC(C)C)[C@@H](O)CC(=O)N[C@@H](C)C(=O)N[C@@H](CC(C)C)[C@@H](O)CC(=O)O)C(C)C)C(C)C` [Pepstatin A], for which the growth came out at 0.468 ± 0.053. Turning to `CC[N+](C)(CC)CCC[n+]1c(-c2ccccc2)c2cc(N)ccc2c2ccc(N)cc21` [Propidium iodide], the growth amounted to 0.0675 ± 0.0008. In the case of `Cc1ccnc2c1NC(=O)c1cccnc1N2C1CC1` [Nevirapine] it was 0.507 ± 0.057.

On to `CN1CCC(=C2c3ccccc3CCc3cccnc32)CC1` [Azatadine maleate], for which the growth worked out at 0.59 ± 0.059. The result for `CC(C)(C)NC[C@H](O)COc1nsnc1N1CCOCC1` [Timolol maleate salt] reads 0.51 ± 0.069; that for `Cc1ccc(C(=O)c2cc(O)c(O)c([N+](=O)[O-])c2)cc1` [Tolcapone], 0.065 ± 0.0022. The result for `OC(CCN1CCCCC1)(c1ccccc1)C1CC2C=CC1C2` (stereo not given) [Biperiden hydrochloride] reads 0.509 ± 0.062; that for `OC(CCN1CCCCC1)(c1ccccc1)C1CCCCC1` (stereo not given) [Trihexyphenidyl-D,L Hydrochloride], 0.452 ± 0.031.
